Experimental data as given in PubChem BioAssay (NCI).
About 83,000 compounds went through this panel and 20% of them were active in at least one assay; those are over-represented in the sample as a whole.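 48-hour exposure, single concentration, 96-well plates; percent growth endpoint where 0 means no net growth. Active: below 10.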 The source made the active and inactive calls.

Columns and labels:
Experiment in all cases: NCI-60 one-dose screen, 48 h (100 = growth as untreated, 0 = no growth, -100 = all killed)
Details in all cases: 10 µM unless noted
[1] = test system: HT29 colon
[2] = test system: SNB-75 CNS
[3] = test system: SNB-19 CNS
[4] = test system: U251 CNS
[5] = test system: PC-3 prostate
[6] = test system: SK-MEL-5 melanoma
[7] = test system: UACC-62 melanoma
[8] = test system: LOX IMVI melanoma
[9] = test system: SK-MEL-28 melanoma
[10] = test system: SK-MEL-2 melanoma
[11] = test system: SN12C renal
[12] = test system: UO-31 renal
[13] = test system: TK-10 renal
[14] = test system: ACHN renal
[15] = test system: CAKI-1 renal
[16] = test system: CCRF-CEM leukemia
[17] = test system: MOLT-4 leukemia
[18] = test system: EKVX NSCLC
[19] = test system: A498 renal
[20] = test system: HCT-15 colon

Measured: growth

CCOC(=O)C(CC(c1ccccc1)N1CCCCC1)[N+](=O)[O-] (centres undefined)
inactive: [1] 95.4% | [2] 86% | [3] 89.5% | [4] 73.7% | [5] 67.2% | [6] 91.2% | [7] 59.9% | [8] 63.8% | [9] 98.8% | [10] 88.5% | [11] 76.9% | [12] 46.2% | [13] 112% | [14] 72.6% | [15] 103% | [16] 49.5% | [17] 63.7%

COc1ccc(/C=N/OCC(O)CNCc2ccccc2)cc1OC1CCCC1 (centres undefined)
inactive: [1] 104% | [2] 77.9% | [3] 95.2% | [4] 99.6% | [5] 86.7% | [6] 93.3% | [7] 98.3% | [8] 91.4% | [9] 109% | [10] 115% | [18] 93.1% | [11] 99.9% | [12] 69.2% | [13] 103% | [14] 99.6% | [15] 84% | [16] 113% | [17] 101%

COc1ccc(CSc2nc3cc(OC)c(OC)cc3c(=O)n2-c2ccc(Cl)cc2)cc1
inactive: [1] 112% | [2] 92.9% | [3] 99.8% | [4] 94.2% | [5] 82% | [6] 95.4% | [7] 99.4% | [8] 98% | [9] 107% | [10] 110% | [11] 98.6% | [12] 71.2% | [13] 116% | [14] 97.1% | [15] 91.2% | [19] 88.7% | [16] 88.6% | [17] 101%

O=[N+]([O-])c1ccc(O)c2ncccc12
inactive: [1] 81% | [2] 84.1% | [3] 37.9% | [4] 34.2% | [5] 37.9% | [6] 56.4% | [7] 29.1% | [8] 46.8% | [9] 81.7% | [10] 79.1% | [18] 39.8% | [11] 35.9% | [12] 60.3% | [13] 83.2% | [14] 51.8% | [15] 57% | [19] 96% | [16] 25.5% | [17] 33.4%

O=S(=O)(/N=C1C=C/C(=N\S(=O)(=O)c2ccccc2)c2ccccc2\1)c1ccccc1
inactive: [20] 106% | [3] 116% | [4] 92.6% | [5] 79.6% | [7] 104% | [8] 68.9% | [9] 101% | [10] 114% | [18] 104% | [11] 101% | [13] 147% | [14] 105% | [15] 99.4% | [19] 117% | [17] 87.1%

Cc1nn(CC(=O)O)c2c1C(=O)CC(C)(C)C2
inactive: [1] 108% | [2] 86.8% | [4] 119% | [5] 102% | [6] 115% | [7] 91% | [8] 107% | [9] 105% | [10] 113% | [18] 105% | [11] 101% | [12] 74% | [13] 89.9% | [14] 126% | [15] 97.4% | [19] 97.8% | [16] 99.6% | [17] 81.1%

COc1ccc(/C=C2\CN(Cc3cn(CCCNc4ccnc5cc(Cl)ccc45)nn3)C/C(=C\c3ccc(OC)c(OC)c3)C2=O)cc1OC
inactive: [2] 42.6% | [3] 33% | [9] 40.1% | [10] 27.7% | [12] 33.2% | [13] 14.3% | [15] 31% | [19] 23.5%
active: [1] -40.1% | [4] 0.724% | [6] 5.86% | [8] -68.9% | [11] -38% | [14] -38% | [16] -15.2% | [17] -13%

Clc1ccc(C2=Nc3cccc4cccc(c34)N2)cc1Cl
inactive: [1] 101% | [2] 77.5% | [3] 70.3% | [4] 104% | [5] 65.8% | [6] 91.6% | [7] 109% | [8] 84% | [9] 104% | [10] 96.2% | [18] 91.1% | [11] 110% | [12] 72.3% | [13] 97.9% | [14] 94.7% | [16] 67.4%

COc1cc2cc(Oc3ccc(NC(=O)Nc4cccc(C(F)(F)F)c4)cc3)c(C)nc2cc1OCCN1CCCCC1
inactive: [18] 27.5% | [19] 51%
active: [1] -81.7% | [2] -70.3% | [4] -82.4% | [5] -54.6% | [6] -94.1% | [7] -74.2% | [8] -94.3% | [9] -92.1% | [10] -65.9% | [11] -88.9% | [12] -92.1% | [14] -73.3% | [15] -77.7% | [16] 1.49% | [17] -54.9%
